The source made the active and inactive calls.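 How the source made its calls, unless noted: active means viability loss from added drug above about 55%, and viability with drug at most 40%, in both replicates (limit read from the data, passing the limit was not always enough); inconclusive means both conditions met in only one replicate; inactive means neither replicate meets both conditions.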
Experiments:
[1] = Her2 expression decrease, cell viability multiplex – SKBR3 breast tumor cells, AlphaScreen, ATP viability, primary screen (AID 461;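 active means Her2 level under about 52% in both replicate screens, with viability over 70% of control, limit read from the data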;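 on Her2 level: lower value means less Her2 protein in the cells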;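 on viability: percent of carrier control wells set as 100% viability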); conditions: SKBR3 Her2 protein level, 18-24 h, measured here: SKBR3 viability, ATP luminescence, at 10 µM
[2] = biological target: Receptor tyrosine-protein kinase erbB-2 (Homo sapiens) (UniProt P04626); assay: as above; conditions: 18-24 h, at 10 µM, stronger effect = lower value
Receptor tyrosine-protein kinase erbB-2 (Homo sapiens), sequence (P04626 whole entry, looked up): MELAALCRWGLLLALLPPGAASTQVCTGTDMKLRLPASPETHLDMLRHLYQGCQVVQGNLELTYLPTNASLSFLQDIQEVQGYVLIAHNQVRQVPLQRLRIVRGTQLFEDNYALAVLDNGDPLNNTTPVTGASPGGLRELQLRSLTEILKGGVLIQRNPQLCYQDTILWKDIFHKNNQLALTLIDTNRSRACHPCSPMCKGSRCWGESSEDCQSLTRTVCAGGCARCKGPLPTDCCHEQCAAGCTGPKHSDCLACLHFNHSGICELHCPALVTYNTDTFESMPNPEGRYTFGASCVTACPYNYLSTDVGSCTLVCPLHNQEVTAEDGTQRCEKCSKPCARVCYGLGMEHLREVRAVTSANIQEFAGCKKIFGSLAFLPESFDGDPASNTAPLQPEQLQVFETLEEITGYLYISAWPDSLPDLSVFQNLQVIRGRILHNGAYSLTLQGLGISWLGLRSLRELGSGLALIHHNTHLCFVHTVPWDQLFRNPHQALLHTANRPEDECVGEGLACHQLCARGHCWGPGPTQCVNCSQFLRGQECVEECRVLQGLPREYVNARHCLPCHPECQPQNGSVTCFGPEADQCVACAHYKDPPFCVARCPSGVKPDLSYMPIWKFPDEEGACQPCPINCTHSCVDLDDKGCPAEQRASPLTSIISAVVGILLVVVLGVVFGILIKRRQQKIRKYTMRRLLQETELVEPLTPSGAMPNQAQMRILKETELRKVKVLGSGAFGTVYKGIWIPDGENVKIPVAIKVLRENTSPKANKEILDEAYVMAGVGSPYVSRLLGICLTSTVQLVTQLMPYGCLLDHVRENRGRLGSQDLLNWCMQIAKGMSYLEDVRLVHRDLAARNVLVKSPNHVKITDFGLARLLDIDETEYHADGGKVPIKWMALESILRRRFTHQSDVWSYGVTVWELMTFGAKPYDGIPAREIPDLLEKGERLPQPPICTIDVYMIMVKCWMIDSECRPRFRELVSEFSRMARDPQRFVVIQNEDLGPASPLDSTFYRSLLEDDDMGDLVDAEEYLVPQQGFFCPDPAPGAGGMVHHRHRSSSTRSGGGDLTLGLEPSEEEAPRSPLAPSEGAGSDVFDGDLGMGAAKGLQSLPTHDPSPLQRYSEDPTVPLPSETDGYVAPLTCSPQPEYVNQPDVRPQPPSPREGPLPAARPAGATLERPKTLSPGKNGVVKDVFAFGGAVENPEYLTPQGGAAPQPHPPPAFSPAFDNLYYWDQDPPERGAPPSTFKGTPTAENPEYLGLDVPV

[3] = reduced viability of SK-BR-3 breast cancer cells – cell-based, 24 h, human, pilot screen (AID 572;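 active means viability at or below 10% of carrier control in both of two separate runs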;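 further: compound exposure lasted between 18 and 24 h rather than exactly 24 h; 100% = carrier-treated control wells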); conditions: SK-BR-3 viability, CellTiter-Glo luminescence, at 10 µM, stronger effect = lower value
[4] = H69AR cell proliferation blockers – human, duplicate replicates, primary screen (AID 580;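 active means viability at or under a set limit in both replicates, limit being median viability minus 3 SD, cut at about 48% in these data, passing the limit was not always enough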;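 further: 100% = mean luminescence of untreated wells and 0% = no signal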); conditions: H69AR lung tumor cells viability, ATP luminescence, 72 h; at 10 µM; stronger effect = lower value
[5] = MRP1 drug-resistance reversers in H69AR cells – cell-based, doxorubicin co-treatment, pilot screen (AID 601); conditions: CellTiter-Glo, 72 h, at 10 µM; for differential viability (reversal): stronger effect = higher value
[6] = yeast transport mutant growth inhibition pilot in 384-well plates, post-Golgi transport modulator project (AID 636; in the data active means inhibition above about 31%); conditions: absorbance 615 nm, about 18 h, stronger effect = higher value
[7] = growth suppression of yeast trafficking mutant, preliminary HTS, modulators of trafficking downstream of Golgi apparatus project, 1536-format plate, OD 615 nm (AID 637; in the data active means inhibition above about 30%); conditions: yeast transport mutant growth, absorbance 615 nm, 18 h; stronger effect = higher value
[8] = HUVEC growth inhibition – cell-based, human, primary screen (AID 575;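 active means viability at or below 30% in both replicate assays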;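 further: 100% = median of untreated cell wells with 0.1% DMSO on each plate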); conditions: HUVEC proliferation, CellTiter-Glo luminescence, 72 h; at 10 µM; stronger effect = lower value
[9] = H69AR cells + 2 uM doxorubicin, measured here: viability with 2 uM doxorubicin, stronger effect = lower value
[10] = H69AR cells, compound alone cytotoxicity

Structure (SMILES) | viability [1] | Her2 level [2] | viability [3] | viability [4] | differential viability (reversal) ([5]; H69AR cells + 2 uM doxorubicin) | viability [5, 9] | viability [5, 10] | inhibition [6] | inhibition [7] | viability [8]
CC1CCc2nc(NC(=O)CN3CCN(Cc4ccc5c(c4)OCO5)CC3)sc2C1 (centres undefined) | 90.5% | 77.5% (inactive) | 90.5% (inactive) | 87.8% (inactive) | 14.3% (inactive) | 73.5% | 87.8% | -0.66% (inactive) | 2.1% (inactive) | –
CCOC(=O)c1c(C)oc2c1c(C=NCc1ccccn1)c(O)c1ccccc12 | 154% | 22% (active) | 154% (inactive) | 16.5% (active) | 6.13% (inactive) | 10.3% | 16.5% | -8.38% (inactive) | 3.67% (inactive) | –
c1ccc(CN2CCN(c3ncnc4c3[nH]c3ccccc34)CC2)cc1 | 121% | 47% (active) | 121% (inactive) | 60.6% (inactive) | -22.6% (inactive) | 83.2% | 60.6% | -6% (inactive) | 2.1% (inactive) | –
O=C(CSc1n[nH]c(-c2ccco2)n1)Nc1sc2c(c1C(=O)Nc1ccccc1)CCCC2 | 99.5% | 99% (inactive) | 99.5% (inactive) | 65.9% (inactive) | -13% (inactive) | 78.9% | 65.9% | -4.42% (inactive) | -10.7% (inactive) | –
O=S(=O)(c1ccc(Br)s1)N1CCN(c2ccccc2)CC1 | – | – | 90% (inactive) | 87.6% (inactive) | -4.09% (inactive) | 91.7% | 87.6% | -3.78% (inactive) | -3.27% (inactive) | 96.9% (inactive)
N#CC1=C(N)OC2=C(CCC/C2=C/c2ccoc2)C1c1ccoc1 (centres undefined) | – | – | 87% (inactive) | 80.8% (inactive) | 2.94% (inactive) | 77.9% | 80.8% | -5.95% (inactive) | 0.18% (inactive) | 99.1% (inactive)
OC(CCN1CCCC1)(c1ccccc1)C1CCCCC1 (centres undefined) | – | – | 93% (inactive) | 95.9% (inactive) | 6.63% (inactive) | 89.3% | 95.9% | – | – | 69.5% (inactive)
C=CCSc1nnc(NC(=O)c2ccc(S(=O)(=O)NCC3CCCO3)cc2)s1 (centres undefined) | – | – | 97% (inactive) | 90.4% (inactive) | -2.83% (inactive) | 93.2% | 90.4% | -3.84% (inactive) | -3.71% (inactive) | 84.3% (inactive)
CCOC(=O)c1cnn(-c2sc(C(=O)OCC)c(C)c2C(=O)OCC)c1N | 95% | 93.5% (inactive) | 95% (inactive) | 15.8% (active) | -25.8% (inactive) | 41.6% | 15.8% | 0.27% (inactive) | -4.6% (inactive) | –
Cc1nc2sccn2c(=O)c1CCN1CCC(=C(c2ccccc2)c2ccc(F)cc2)CC1 | – | – | 160% (inactive) | 81.9% (inactive) | -12.5% (inactive) | 94.5% | 81.9% | -0.13% (inactive) | 24.5% (inactive) | 3.02% (active)
CC(C)(C)C(=O)OCC1OC(n2cnc(C(N)=O)n2)C(O)C1O (centres undefined) | – | – | 89% (inactive) | 96.1% (inactive) | 1.56% (inactive) | 94.5% | 96.1% | -8.22% (inactive) | -2.36% (inactive) | 99.1% (inactive)
CCCc1ccc(Oc2cn[nH]c2-c2ccc(O)c(C)c2O)cc1 | 106% | 76.5% (inactive) | 106% (inactive) | – | -26.3% (inactive) | 34.6% | 8.33% | 100% (active) | 100% (active) | –
O=C(NC1CCCC1)C(c1cccs1)N(C(=O)c1ccno1)c1ccccc1 (centres undefined) | 57.5% | 92% (inactive) | – | 91.2% (inactive) | 6.13% (inactive) | 85.1% | 91.2% | -3.78% (inactive) | 5.08% (inactive) | 95.2% (inactive)
O=C(CCCCCn1c(=S)[nH]c2cc3c(cc2c1=O)OCO3)N1CCN(Cc2ccccc2)CC1 | 83% | 77.5% (inactive) | 83% (inactive) | – | 7.46% (inactive) | 55.3% | 62.7% | -4.73% (inactive) | -0.66% (inactive) | –
COc1cc(C)nc(N2CCCC(C(=O)Nc3cccc(Cl)c3Cl)C2)n1 (centres undefined) | 71% | 62.5% (inactive) | 71% (inactive) | – | -1.86% (inactive) | 58.3% | 56.4% | 0.39% (inactive) | -10.2% (inactive) | –
Cc1cc(C)c2c(=O)[nH]c(=O)n(Cc3ccccc3)c2n1 | 64% | 75.5% (inactive) | – | 95.7% (inactive) | 10.9% (inactive) | 84.8% | 95.7% | -5.26% (inactive) | 6.55% (inactive) | 81.7% (inactive)
COC(=O)c1sc(N)c(C(=O)OC)c1COC(=O)C1CC(=O)N(Cc2ccco2)C1 (centres undefined) | – | – | 84% (inactive) | 72.8% (inactive) | -6.05% (inactive) | 78.9% | 72.8% | -4.19% (inactive) | -2.18% (inactive) | 103% (inactive)
CCOC(=O)c1cnc(-n2nc(C)cc2C)nc1Nc1ccc(N(C)C)cc1 | 102% | 75.5% (inactive) | 102% (inactive) | 37.9% (active) | 11.6% (inactive) | 26.3% | 37.9% | -6.05% (inactive) | -1.13% (inactive) | –
CN(C)CCCN1c2ccccc2Sc2ccccc21 | – | – | 66.5% (inactive) | 74.7% (inactive) | -8.33% (inactive) | 83% | 74.7% | – | – | 74.2% (inactive)
CC(C)N=c1cc2n(-c3ccc(Cl)cc3)c3ccccc3nc-2cc1Nc1ccc(Cl)cc1 | – | – | 102% (inactive) | 64.4% (inactive) | -6.59% (inactive) | 71% | 64.4% | – | – | 9.11% (active)
CC(=Nc1cccc(O)c1)c1sc2ccccc2c1O | 103% | 71.5% (inactive) | 103% (inactive) | – | -38.1% (inactive) | 92.5% | 54.5% | -5.79% (inactive) | -3.33% (inactive) | –
O=C(Nc1ccc(S(=O)(=O)N2CCCCCC2)cc1)c1ccco1 | 94.5% | 89.5% (inactive) | 94.5% (inactive) | 97.1% (inactive) | 2.81% (inactive) | 94.3% | 97.1% | -1.17% (inactive) | 6.07% (inactive) | –
CCOc1cc(NC(=O)c2ccco2)c(OCC)cc1NC(=O)CCc1ccc(OC)cc1 | 89% | 88% (inactive) | 89% (inactive) | 78.7% (inactive) | -9.95% (inactive) | 88.6% | 78.7% | 2% (inactive) | 1.31% (inactive) | –
COCc1cc(=O)[nH]c(Nc2nc3ccccc3o2)n1 | 112% | 80% (inactive) | 112% (inactive) | 30.3% (active) | -9.32% (inactive) | 39.6% | 30.3% | -4.27% (inactive) | -6.72% (inactive) | –
Cc1ccccc1NC(=O)CN1CCC(NC(=O)Nc2ccccc2)CC1 | – | – | 108% (inactive) | 84.8% (inactive) | -4.37% (inactive) | 89.1% | 84.8% | -7.7% (inactive) | -3.64% (inactive) | 104% (inactive)
Cn1c(=O)n(CCN2CCOCC2)c(=O)c2c1nc1n2CCN1c1ccccc1 | 41.5% | 102% (inactive) | – | 67.9% (inactive) | 4.43% (inactive) | 63.5% | 67.9% | 3.51% (inactive) | -2.54% (inactive) | 52.8% (inactive)

From PubChem BioAssay
